Apoferritin bind = binds horse apoferritin like a general anesthetic. P02791. apoferritin/1-aminoanthracene competitive binding, fluorescence. Potency, µM (highest dose often 77.5 µM), without a hit: top-dose activity change, negative = displacement, most hits filed as inhibitors. 0.074% of 350,000 active. AID 485281; also: % is scaled to controls: 0 for no effect and ±100 for the full control effect; nearly all actives have a fitted effect of over 20% in size
Target sequence (P02791 2-175 limits assumed): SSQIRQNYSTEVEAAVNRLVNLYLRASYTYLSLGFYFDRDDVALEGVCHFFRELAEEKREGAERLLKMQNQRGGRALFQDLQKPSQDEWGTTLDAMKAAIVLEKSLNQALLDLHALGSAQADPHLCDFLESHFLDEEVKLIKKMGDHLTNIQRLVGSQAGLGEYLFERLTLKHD
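Apoferritin-based anesthetic binding model; compound displacement of fluorescent 1-AMA measured as endpoint fluorescence after 10 minutes at room temperature, scaled to free-ligand and complex controls.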
GoLoco inh red = blocks human Gai1 binding to RGS12 GoLoco peptide, red readout; P63096; Gai1:RGS12 GoLoco peptide FP, rhodamine, 10 min; Potency, µM (top dose mostly 61.6 µM), for inactives: at the top dose activity, negative = inhibition, most hits filed as inhibitors; 0.44% of 230,000 active; active = well fitted inhibition curve with a large enough effect, not every such curve was filed as active; inactive = no such curve, though single readings can be large or run the other way; also: % is scaled to controls: 0 for no effect and ±100 for the full control effect; nearly all actives have a fitted effect of over 30% in size
ERG Ets-DNA blk = ERG Ets/DNA interaction inhibition. AID 624246. fluorescence polarization, His-ERG Ets domain / labelled DNA. 0.028% of 370,000 active. P11308. Potency, µM (series often up to 76.9 µM), without a hit: at the highest dose FP activity, negative = inhibition, usual class: inhibitors; active = well fitted inhibition curve with a large enough effect in the polarisation, with a control signal flat; inconclusive = small, poorly fitted or top-dose-only effect, or effect the other way, or a change in a side signal; inactive = no such curve, though single readings can be large or run the other way; the % refers to the polarisation;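 also: polarization taken with two DNA probes labelled with fluorescein and Texas red; % of control where 0% means no effect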
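His-tagged ERG Ets domain (1 uM in the protein solution; 300mM KCl, 50mM Tris-HCl, 1mM EDTA, 1mM DTT, pH 7.5) received compound, then a probe mix of 5 nM fluorescein-DNA and 100nM Texas-615-DNA. Fluorescence polarization was read for both dyes.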
BRCA1 expr act = increases BRCA1 expression; Potency, µM (top dose mostly 46.1 µM), for inactives: top-dose activation, most hits filed as activators; MCF7-BRCA1-FFLuc reporter, luminescence, 48 h; response scale: scaled: vehicle 0%, 10 µM genistein 100%; 1.1% of 380,000 active; also: nearly all actives have a fitted effect of over 80% in size
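Luminescence from a BRCA1-driven firefly luciferase in MCF7 cells was read after 48 h compound exposure at 37 C. Data normalized against DMSO and a 10microM genistein activation control, then curve-fitted across the titration.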
An asterisk follows results filed as active; ? = inconclusive; · = not tested or not shown; [ ] = remark or other dose. Only some compounds are listed: those with a hit (about 1.2% of all), similar ones and a draw of the others. Unless noted, calls follow the shape of the dose curve; as a rule, active = well fitted curve in the direction sought with a large enough effect; inconclusive = small, poorly fitted or top-dose-only effect, or another doubt; inactive = no such curve, though single readings can be large; an effect the other way counts as inactive or inconclusive. Potency is read from the fitted curve at half-maximal effect.

SMILES	Apoferritin bind	GoLoco inh red	ERG Ets-DNA blk	BRCA1 expr act
CCCCSc1nnc(-c2c[nH]c3ccccc23)n1C	?	3%	-5%	?
N#C/C(=C/c1ccc(N2CCOCC2)o1)c1ccc(Br)cc1	?	20%	8%	-32%
O=C(NC(=S)Nc1ccc2c(c1)OCO2)c1ccc(Cl)cc1	-7%	-1%	9%	6.3µM*
COc1ccc(NC(=S)N2CCC(c3ccc(C)cc3)C2)cc1 (stereo not given)	-8%	·	19%	47%
CCOC(=O)c1ccc(-c2nnc(-c3ccc(Cl)cc3Cl)o2)cc1	3%	6%	4%	0.89µM*
O=C(NCCC(=O)N1CCc2ccccc21)c1ccco1	-2%	·	8%	8.9µM*
COCCN1CCc2nc(SCC(=O)Nc3ccc(C)c(Cl)c3)[nH]c(=O)c2C1	-6%	·	8%	·
Cc1occc1C(=O)N/N=C/C=C/c1ccccc1	-20%	3%	-9%	10µM*
Nc1nc(-c2ccc(Oc3ccccc3)cc2)cs1	-12%	·	-4%	11µM*
COc1ccc2nc3oc(C(=O)N4CC(C)CC(C)C4)cc3cc2c1 (stereo not given)	?	·	-10%	65%
Cc1c(NC(=O)c2ccc(Br)o2)cccc1C(=O)O	-11%	-3%	3%	3.5µM*
COc1ccc2nc(/C=N/NC(=O)CCCCCNC(=O)OC(C)(C)C)ccc2c1	-6%	-1%	-2%	85%
COc1[nH]c(/N=C/c2ccco2)c(C#N)c1C#N	·	·	·	2%
O=C(CSCc1ccccc1)N1CCN(c2ccccc2)CC1	-9%	-9%	-1%	11µM*
CC(C)CS(=O)(=O)c1oc(-c2ccc(F)cc2)nc1S(=O)(=O)c1ccccc1	-22%	·	-3%	·
CCOc1ccc2nc(N3CCOCC3)nc(C)c2c1	232%	20%	-6%	4.5µM*
CCCCNC(=O)CO/N=C(\C)c1cc2ccccc2o1	2%	-7%	-1%	77%
CNCCCOc1ccc2c(c1)CCC2	-9%	6%	8%	11µM*
O=C(CCOc1ccccc1F)N1CCN(c2ccccc2O)CC1	-13%	4%	10%	11µM*
CC(C)(C)C(=O)Oc1ccc2cc(-c3ccc4ccccc4n3)c(=O)oc2c1	3%	12%	6%	14µM*
Fc1cccc2sc(N3CCCCC3)nc12	-8%	3%	-1%	13µM*
CCc1ccc(NC(=O)NC2CCCCCCC2)cc1	-1%	·	-6%	?
CCOC(=O)N/N=C1/C[C@@H](O)[C@@H](O)[C@@H]2[C@@H]3C(=O)N(c4cccc(Oc5ccccc5)c4)C(=O)[C@H]3CC[C@@H]12	-5%[15.3 µM]	·	·	·
NC(=O)c1ccsc1NC(=O)c1ccc(S(=O)(=O)N2CCCCC2)cc1	?	9%	16%	81%
N#C/C(=C/c1ccc(N2CCCCC2)o1)C(=O)Nc1ccc(Cl)cc1	-8%	-66%	-5%	4.5µM*
SMILES	Apoferritin bind	GoLoco inh red	ERG Ets-DNA blk	BRCA1 expr act
C[n+]1ccccc1N1CCN(c2ccccc2Cl)CC1	4%	13µM*	16%	-22%
Fc1cccc(CSc2ncnc3c2ncn3C2CCCCO2)c1 (stereo not given)	·	·	5%	?
CCOC(=O)c1ccc(NC(=O)C(Cc2ccccc2)N2Cc3ccccc3C2=O)cc1 (stereo not given)	-15%	·	-3%	·
COc1cc2c(NC3CCN(C)CC3)nc(N3CCCCC3)nc2cc1OCCOCCN1CCCC1	·	·	·	-13%
Cc1ccsc1/C=N\NC(=O)c1cc(C(C)(C)C)[nH]n1	-21%	8%	-16%	5µM*
Cc1ccc(NC(=O)c2ccc([N+](=O)[O-])cc2Cl)nc1	-11%	-2%	-7%	1.1µM*
C/C(=N\NC(=O)c1cccs1)c1ccc2c(c1)OCO2	-9%	3%	-4%	8.9µM*
O=C(Cc1ccccc1)c1ccc(O)cc1	·	·	-4%	11µM*
Cc1ccc(/C=N/NC(=O)c2ccc3ccccc3c2)s1	-6%	·	5%	36%
COC(=O)c1ccccc1NC(=O)COc1ccccc1C(=O)Nc1ccccc1	·	·	·	0%
C/C(=N\NC(=O)c1ccc2c(c1)OCO2)c1ccc(C(=O)O)s1	-11%	18%	-8%[15.4 µM]	48%
O=C(c1ccco1)n1nc(-c2ccccc2)nc1SCc1ccccc1	-17%	9%	5%	2.8µM*
O=C(Cc1cccs1)NCc1cccc(Cl)c1	-11%	·	10%	13µM*
C1=Nc2ccccc2CN1c1ccccc1	-8%	1%	1%	7.1µM*
CC(C)n1cnc2cc(NC(=O)c3ccco3)ccc21	7%	·	-8%	?
O=c1[nH]c(=S)c2[nH]cnc2[nH]1	·	·	·	6%
CCOC(=O)c1c(C)c(-c2ccccc2)n(CC(=O)Nc2cc(OC)cc(OC)c2)c1C	-2%	·	2%	-1%
Nc1nc2sc3c(c2c(=O)s1)CCCC3	?	11%	·	11µM*
CNC(=O)c1c(Cl)cnn1-c1ccc(F)cc1	-1%	-7%	3%	102%

From PubChem
